Experimental data taken from the supplement of paper PMC10338343.
± gives the standard deviation.

Test system: MILI (PIWIL2) piRISC loaded with piRNA #1 (26 nt)
Assay: pre-steady-state target cleavage rate (min^-1); guide: piRNA #1 5'p-UGAGGUAGUAGGUUGUAUAGUAUCCA; MIWI and MILI are mouse PIWI proteins and EfPiwi is from a freshwater sponge; tags in brackets are library labels; higher = faster piRNA-guided slicing of the target
Details: auxiliary factor: 500 nM mouse GTSF1
Protocol: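 Cleave-'n-Seq: a library of target RNAs (target site embedded in constant flanks, ACAGCATTCCGCGTTAGTGATATCCG... 5' flank; DNA-blocked outside the site) at 0.1 nM was incubated with 1 nM active mouse MILI or MIWI piRISC (synthetic 5'-monophosphorylated piRNA guide) with or without 500 nM mouse GTSF1 at 33 °C for 1 min to 16 h. Uncleaved targets were sequenced and normalised to non-target controls, and the pooled three trials were fitted to a burst-and-steady-state model to give the pre-steady-state cleavage rate (min^-1; k3 is constrained to at most 1e-4). Sequence is the target site only; target names encode pairing extent (gX:gY) and contiguous / 1-mismatch / 2-mismatch / bulge geometry. Fits with R² ≤ 0 are excluded.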

Row | Sequence | pre-steady-state target cleavage rate
1 | GGAGAGGAUACUAUACUACCAACUACCUCA | 0.00796 ± 0.0017
2 | GGAGACCUAUGAUAUGUUCCUACUAGGUCA | < 0.0001
3 | GGAGACGAUACUAUACAUCCUACUACGUCA | 0.213 ± 0.033
4 | GGAGACCAUACUAAACAACCUACUUCCUCA | 0.068 ± 0.011
5 | GGAGUGGAUACUUACAACCUACUACCUCA | 0.141 ± 0.012
6 | GGAGACCUAUGAUUACAACCUACUACCUCG [g2:g17:cont:t1G] | 0.00649 ± 0.0032
7 | GGAGACCUAUGAAUACAACCUACUACCUCC [g2:g18:cont:t1C] | 0.0111 ± 0.0027
8 | GGAGACCUAACUAUACAACCUACUACCCUCA | 0.185 ± 0.034
9 | GGAGACCAUACUAUACAACCUACUAGGAGA [g6:g23:cont:t1A] | 0.00402 ± 0.0038
10 | GGAGACCUAUGUAUACAACCUACUAGCUCA | 0.0155 ± 0.0035
11 | GGAGACCUAACUUUAGAACCUACUACCUCA | 0.129 ± 0.023
12 | GGAGUGGAUACUAUACAACCUACUACCAUCA | 0.0921 ± 0.013
13 | GGAGAGGAUACUCAUACAACCUACUACCUCA | 0.149 ± 0.015
14 | GGAGAGGAUACUAUACAACCUACGUACCUCA | 0.0773 ± 0.012
15 | GGAGACGAUACUAUACAACCUACUAACCUCA | 0.194 ± 0.02
16 | GGAGACCUAACUAUACAACUUACUACCUCA | 0.0179 ± 0.0043
17 | GGAGACCUAACUAUACAUCCUACAACCUCA | 0.246 ± 0.033
18 | GGAGUCGAUACUAUACAACCUACUACGUCA | 0.0797 ± 0.0078
19 | GGAGACCUAACUAUACAACGUACAACCUCA | 0.0148 ± 0.005
20 | GGAGUGGAUACUAUACUAGCUACUACCUCA | 0.158 ± 0.011

Row | Sequence | pre-steady-state target cleavage rate
21 | GGAGACGAUACUAUACAACCUACUACCUACA | 0.178 ± 0.013
22 | GGAGACCUUACUAUACAACCUACUACCACA | 0.18 ± 0.018
23 | GGAGACCAAACUAUACAACCUACUAGCUCA | 0.0778 ± 0.029
24 | GGAGUGGUUACUAUACAACCUACAACCUCA | 0.0861 ± 0.0095
25 | GGAGUCGAUACUAUACAACCUACUAGCUCA | 0.0244 ± 0.0057
26 | GGAGACCUAUCUAUACAACCUAACUACCUCA | 0.00833 ± 0.0023
27 | GGAGACGAUACAUACAACCUACUACCUCA | 0.158 ± 0.019
28 | GGAGACCUAUGAUAACAACCUACUACCUCU [g2:g16:cont:t1U] | 0.00588 ± 0.0024
29 | GGAGUGCAUACUAUACAACCUACAACCUCA | 0.0916 ± 0.01
30 | GGAGACCUAUCUAUACUACCUACUAGCUCA | 0.0698 ± 0.014
31 | GGAGUGGAUACUAUACAACCUACUACGUCA | 0.0515 ± 0.0063
32 | GGAGACCUAACUAUUGAACCUACUACCUCA | 0.0878 ± 0.011
33 | GGAGACCUUACUAUACAACCUACUACGCUCA | 0.256 ± 0.019
34 | GGAGACCUAACUAUACAACCUCCUACCUCA | 0.0273 ± 0.011
35 | GGAGACCUUACUAUAGAUCCUACUACCUCA | 0.204 ± 0.017
36 | GGAGACCAUACUAUACAACGUACUACCUCA | 0.0191 ± 0.0046
37 | GGAGACCAUUCUAUACAACCUACUAGCUCA | 0.0909 ± 0.015
38 | GGAGUGGAUACUAUAGAUCCUACUACCUCA | 0.251 ± 0.015
39 | GGAGACCUAUCUAUACAACCUACUACCACA | 0.136 ± 0.019
40 | GGAGACCUUACUAUACACCCUACUACCUCA | 0.058 ± 0.0099
